Reference: the supplement of paper PMC3334620
In all, about 33,000 sequences were measured (“E-score (-0.5 to 0.5)”: median about -0.016, highest 2% from about 0.3 on). The full list was thinned out, with the highest values kept by preference.

Biological target: T1, Yer184c (UniProt P39961)
T1 sequence: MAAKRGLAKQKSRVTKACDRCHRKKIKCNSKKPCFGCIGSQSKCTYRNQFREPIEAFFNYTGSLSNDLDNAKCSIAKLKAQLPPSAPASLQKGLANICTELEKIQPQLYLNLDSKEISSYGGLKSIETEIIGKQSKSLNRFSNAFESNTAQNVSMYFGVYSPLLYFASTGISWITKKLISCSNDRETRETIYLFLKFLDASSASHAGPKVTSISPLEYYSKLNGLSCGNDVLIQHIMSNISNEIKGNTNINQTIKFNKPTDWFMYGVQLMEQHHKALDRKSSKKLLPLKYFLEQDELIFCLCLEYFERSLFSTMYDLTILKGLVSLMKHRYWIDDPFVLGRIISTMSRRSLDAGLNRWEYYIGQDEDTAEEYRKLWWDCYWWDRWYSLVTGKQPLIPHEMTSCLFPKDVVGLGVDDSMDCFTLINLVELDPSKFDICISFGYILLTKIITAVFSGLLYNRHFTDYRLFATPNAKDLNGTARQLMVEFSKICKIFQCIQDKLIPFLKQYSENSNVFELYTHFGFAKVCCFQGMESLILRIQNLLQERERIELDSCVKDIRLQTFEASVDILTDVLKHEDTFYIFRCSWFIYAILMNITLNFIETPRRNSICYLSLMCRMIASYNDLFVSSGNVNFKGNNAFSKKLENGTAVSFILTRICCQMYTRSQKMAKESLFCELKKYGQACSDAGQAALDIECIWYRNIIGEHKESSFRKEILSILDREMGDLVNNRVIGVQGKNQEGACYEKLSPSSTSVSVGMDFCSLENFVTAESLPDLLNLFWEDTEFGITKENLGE
Experiment: PBM E-score (8-mer binding enrichment) (E-score (-0.5 to 0.5)); higher = stronger / more preferred TF binding
Conditions: protein concentration: 100 nM; construct: GST-full length
Protocol: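 Universal 'all 10-mer' protein binding microarrays (Agilent AMADID 015681) probed with GST-tagged S. cerevisiae TFs (full-length or DBD) made by in vitro transcription/translation (PURExpress), about 100-200 nM. Bound TF was detected with fluorescent anti-GST. Each ungapped 8-mer (which stands for itself and its reverse complement) is scored by the PBM enrichment score (E-score), a modified Wilcoxon-Mann-Whitney statistic from -0.5 to +0.5, computed with the Universal PBM Analysis Suite. Scale: above 0.35 generally sequence-specific binding.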

Row | Sequence | PBM E-score
1 | CCGAATGA | 0.321
2 | AAAGGGCA | -0.226
3 | ATCGGCCC | 0.113
4 | AGAGTAAC | 0.0419
5 | GCATTCCC | -0.182
6 | CATTCGAG | -0.0644
7 | GCCGTAAA | 0.339
8 | ACCGGAAC | 0.398
9 | AACCGCGA | 0.225
10 | CAGCCTCG | -0.0314
11 | ACCGGATA | 0.187
12 | AGAGTGGC | -0.217
13 | CAGCCGCA | -0.134
14 | ATCCGCGG | 0.359
15 | ACCCGGAA | 0.346
16 | CGGACAAC | 0.373
17 | CGTAGAGA | -0.0444
18 | CCACAAGA | 0.0207
19 | CTGGAACA | 0.122
20 | AGTATATA | 0.334
21 | ATTGTTCG | 0.346
22 | CCCACGAC | -0.199
23 | CTAATAAA | 0.0623
24 | GCCAGATA | -0.0238
25 | ACCGGGAA | 0.28

Row | Sequence | PBM E-score
26 | CAAGTGCC | -0.126
27 | ACCGCGGT | 0.195
28 | CCTAAGTA | 0.106
29 | CTCCGGTA | 0.218
30 | AACGGTTA | 0.0289
31 | GCTTCGTA | -0.148
32 | AACTGCAA | 0.0848
33 | ACAACCCG | 0.0761
34 | GGCAGGTA | -0.0757
35 | ATCATTAG | 0.037
36 | AATAATTA | 0.299
37 | GAAGCAAA | -0.0663
38 | AGTTCCGA | 0.313
39 | GCGGGAAA | 0.223
40 | CGGGTTCC | 0.246
41 | ACCGAAGA | 0.344
42 | CTTTAGTA | -0.0339
43 | ATATAAAC | 0.17
44 | TTGGAAAA | 0.134
45 | AAATATAC | 0.0721
46 | ACGGACGA | 0.237
47 | ATCTCGGC | 0.37
48 | ATATCACC | 0.093
49 | TAGCCGCA | -0.0301
50 | ACGAAATA | 0.11

Row | Sequence | PBM E-score
51 | AGGAACTA | -0.103
52 | AAGTGATA | -0.118
53 | GATAAAAA | 0.29
54 | AATAATAT | 0.333
55 | AGTGAGAT | -0.107
56 | CGGATGAA | 0.351
57 | CTACCGAA | 0.105
58 | CCGACTTA | 0.304
59 | CGGTATTA | 0.251
60 | CGGAAATA | 0.424
61 | CATGGCGC | -0.0606
62 | CCGGCCGC | 0.304
63 | AGGGGCAT | -0.358
64 | ATCTAGCC | 0.00276
65 | ATTTCCCC | -0.166
66 | ATGACCTG | -0.0827
67 | GCCGGCTA | 0.266
68 | CAACTAGC | 0.0974
69 | CAAATTAA | 0.0386
70 | AACGATAA | 0.0408
71 | GATCCGTA | 0.17
72 | TTTATAAA | 0.348
73 | ACCGAGCA | 0.225
74 | AGCGGTGC | -0.168
75 | GTATAAAA | 0.325

Row | Sequence | PBM E-score
76 | ACCATTGC | -0.0741
77 | ATATATTG | 0.0957
78 | AGCACTCG | -0.0898
79 | CCGGCTCA | 0.362
80 | GGGACGAA | 0.0852
81 | CGGAACAA | 0.39
82 | ATCGGCAC | 0.27
83 | CCTATCGA | -0.107
84 | AAGAGAAT | 0.0316
85 | TACCGAAA | 0.204
86 | CTGCGCAA | -0.0246
87 | AAATCGGT | 0.0224
88 | AATTCGGA | 0.343
89 | CTGGATTC | 0.00297
90 | CGTTTCAC | 0.135
91 | GCATTGCC | -0.0318
92 | CCCGTTAA | -0.0453
93 | AAAAATGC | 0.143
94 | GGCTGCGA | -0.00955
95 | AATTTCCG | 0.406
96 | CCGGCGCC | 0.354
97 | AGATTCAC | -0.157
98 | CAGGATGC | -0.0823
99 | CGCGCCGA | 0.256
100 | GCCAAAAA | 0.234

Row | Sequence | PBM E-score
101 | CCAACCAC | -0.0234
102 | AAATATAG | 0.189
103 | CGCGGATA | 0.317
104 | AACCGGAT | 0.366
105 | AGGGTGAA | -0.136
106 | CCGGCCCA | 0.181
107 | AGATCCGG | 0.263
108 | GCGAAATA | 0.206
109 | ATTCCGCA | 0.139
110 | ATGAACAG | 0.17
111 | CCCGACTC | -0.0899
112 | CGATCTGC | 0.0352
113 | ACTGCCTC | -0.229
114 | CCCTAGAC | -0.189
115 | TCTATAGA | -0.137
116 | ACAAGTAG | -0.201
117 | ACCTTGCA | -0.197
118 | AAATATTA | 0.206
119 | AAAGGAAA | 0.203
120 | AGTTCCGG | 0.374
121 | ATCGCGGA | -0.00991
122 | AATGGGTC | -0.184
123 | TCCCGGAA | 0.391
124 | GCGGAATA | 0.205
125 | GCCGAAAC | 0.34

Row | Sequence | PBM E-score
126 | CTTTAATA | 0.245
127 | GAGCCTAA | -0.0836
128 | TTATATAA | 0.225
129 | CCTGGTTC | -0.0462
130 | CCGGGCCC | 0.262
131 | ACTATATA | 0.19
132 | AGTTCCTG | -0.18
133 | CGGCTCAC | 0.183
134 | AGGACAAA | 0.136
135 | CGAGCCCC | -0.186
136 | CCCTCAAG | -0.297
137 | ATCGGAGA | 0.216
138 | ACCGGGAT | 0.256
139 | AGCGGATC | 0.204
140 | AGCAGTGC | -0.185
141 | GATTCGCA | 0.131
142 | GATTTCGC | 0.312
143 | TCCGGCGA | 0.38
144 | CCGGACGA | 0.323
145 | GCCGCTCA | -0.0363
146 | ACTGCAAA | 0.0905
147 | ACGCGACA | -0.0168
148 | GGATATGA | 0.0918
149 | AGGCCTTC | -0.0978
150 | ATCCGATC | 0.235

Row | Sequence | PBM E-score
151 | AACGCCAG | 0.0264
152 | ATAAAACC | -0.0255
153 | ACGGAATA | 0.321
154 | AGCCGCGC | 0.103
155 | GAGCCGGA | 0.328
156 | CCATTAAG | -0.0869
157 | AACCGGTA | 0.0801
158 | AGAGCCGA | 0.26
159 | CCTCGGAC | 0.17
160 | AAACTAGC | -0.093
161 | CTATCGGA | 0.319
162 | CAAATTTA | 0.119
163 | GTCATTCA | 0.0449
164 | CCGCCGAC | 0.109
165 | CAATCCGG | 0.316
166 | GCCTGTGA | -0.282
167 | CGGCGATA | 0.36
168 | ACCCGGAC | 0.055
169 | AACCGAGC | 0.323
170 | CTGCATAA | 0.11
171 | GCCGGACA | 0.36
172 | CGCAACGA | 0.0385
173 | GACTGGTA | 0.00991
